Compounds without any hit were thinned out: in the full panel of roughly 83,000, 20% have a hit.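 Percent growth is the endpoint: 0 to 100 indicates growth inhibition (40 means 60% inhibition), 0 means no net growth, and negative values indicate cell death.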 Unmarked numbers belong to inactive results. Calls of active or inactive are those of the source. The calls were made as follows: active = growth percent below 10; inactive = the rest.

Our source for the growth values is PubChem BioAssay (NCI).

For the assay, the system named is T-47D breast. The assay is described as follows: NCI-60 one-dose screen, 48 h (100 = growth as untreated, 0 = no growth, -100 = all killed). Conditions: 10 µM unless noted.
On to `COc1ccc(N=Nc2c(N)nn3c(-c4ccc(OC)c(OC)c4)ccnc23)cc1`, for which the growth is 62%.

In the case of `CC1=C(C)C(=O)C(NCCN2CCOCC2)=C(Br)C1=O`, the growth is -58.6% (active).

In the case of `COc1ccc(Nc2ncnc3sc4c(c23)CCN(Cc2ccccc2)C4)cc1`, the growth was 27.3%.

For the compound `CCCCCCCCCc1ccc(C(=O)Nc2cc(C)ccc2C(=O)OC)cc1`, the growth is 99.1%. In the case of `O=C(N/N=C/c1ccc(Cl)o1)c1[nH]c2ccc(Br)cc2c1-c1ccccc1`, the growth is 29.8%.

For `O=C(N/N=C/c1occc1Br)c1[nH]c2ccc(Br)cc2c1-c1ccccc1`, the growth was -77% (active). For `c1n[nH]cc1-c1nc2ccc3cn[nH]c3c2c2c1CCCC2`, the growth was 74.7%. Under `Cc1ccc(C(=O)Nc2cc(-n3ccnc3)cc(C(F)(F)F)c2)cc1-n1cc(-c2cnc3cccnn23)nn1` stands 113%; under `COc1ccc(-c2nc3ccc(-c4nnc(SCc5ccccc5)o4)cc3[nH]2)cc1`, -41.9% (active).

Regarding `Cc1ccc(C2CC(c3ccc(NC(=S)Nc4ccccc4)cc3)=NN2c2ccc(S(N)(=O)=O)cc2)cc1` (centres undefined), the growth is 24.5%.

On to `COc1ccc(C(=O)NNC(=O)CSc2nc3sc4c(c3c(=O)n2-c2ccc(Cl)cc2)CCCC4)cc1`, for which the growth was 72.5%. The result for `Cc1[nH]nc2ccc3nc(-c4cn[nH]c4C(F)(F)F)c4c(c3c12)CCCC4` reads 3.05% (active). The result for `CCC(=O)c1c2c(c3ccc4c5ccccc5ccc4n13)C(=O)c1ccccc1C2=O` reads 87.2%. Under `Cn1cc(-c2cc3nc(-c4cn(C)c5ncc(Br)cc45)cc(N)n3n2)c2cc(F)ccc21` stands 2.75% (active).
